Compound activity from PubChem BioAssay.
GALC G270D act: raises human GALC G270D mutant activity in cells; P54803; 145M-Twi-hGALC-G270D cells (Twitcher mouse brain line with human GALC G270D), HMU-beta-Gal fluorescence, 48 h; Potency, µM (doses to about 57.5 µM), hits mostly activators; actives 0.1% (n = 45,000); AID 1159614; also: potency is read from the fitted curve at half-maximal effect; 0% is about no effect; nearly all actives have a fitted effect of over 65% in size
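Brain-derived Twitcher mouse 145M-Twi cells stably expressing human GALC-G270D or wild-type GALC, treated live, then residual GALC activity read by fluorescence of HMU-b-Gal substrate (0.1 mM final) in citrate-phosphate buffer pH 5.2 with sodium taurocholate. Signal increase indicates enhancement.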
p53null 39C kill: kills p53 null cells at the nonpermissive temperature | H1299 p53-null (neo) cells, 39C, ATPlite viability, 24 h | AID 904 | Potency, µM (titrated, usually from 46.1 µM), inactives show at the top dose activity, negative = cell killing, actives largely listed as cytotoxic | actives 0.97% (n = 55,000);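 also: potency is read from the fitted curve at half-maximal effect; 0% = DMSO only and -100% = full killing by 100 µM tamoxifen; nearly all actives have a fitted effect of over 50% in size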
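Temperature-shift cytotoxicity format: compound titrations on p53-null or A138V-expressing H1299 cells held 24 hr at 39C, cell ATP then measured, AC50 from Hill model.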
GPR32 ag: GPR32 (DRV1) agonism, beta-arrestin recruitment | activation, % at 76.9 µM | actives 2.5% (n = 48,000) | CHO-K1 GPR32 beta-arrestin PathHunter luminescence, 90 min; zero percent set by DMSO-only wells;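 active = activation of at least 60% and not above a set upper limit, about 1 call in 100 departs from these limits; inconclusive = activation of 40% to 60%, or above that upper limit; inactive = activation under 40%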; also: 0% is about no effect
Target sequence (O75388 whole entry, looked up): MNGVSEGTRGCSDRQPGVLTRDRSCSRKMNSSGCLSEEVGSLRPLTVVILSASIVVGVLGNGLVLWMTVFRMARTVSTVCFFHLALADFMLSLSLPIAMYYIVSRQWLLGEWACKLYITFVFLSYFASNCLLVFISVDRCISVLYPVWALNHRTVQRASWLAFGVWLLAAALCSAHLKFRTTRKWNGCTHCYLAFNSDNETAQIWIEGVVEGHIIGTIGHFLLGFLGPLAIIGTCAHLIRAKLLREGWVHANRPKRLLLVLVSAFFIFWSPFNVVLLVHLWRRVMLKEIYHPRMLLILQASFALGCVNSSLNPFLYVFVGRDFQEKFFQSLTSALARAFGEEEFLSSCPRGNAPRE
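PathHunter enzyme-fragment complementation, CHO-K1 GPR32 stable line; 2,500 cells/well, overnight attach; cpd 90 min 37 °C 5% CO2; detection reagent 1 h RT; chemiluminescence. DMSO = EC0.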
FH mod: Identification of activators of human fumarate hydratase by quantitative high-throughput screening | FH coupled MDH/diaphorase resazurin fluorescence, 15 min | Fumarate hydratase, mitochondrial (Homo sapiens), P07954 | AID 1347055, 2019 | Potency, µM (top dose mostly 79.9 µM), without a hit: at the highest dose activity change, negative = inhibition, most hits filed as inhibitors | actives 0.22% (n = 54,000); also: potency is read from the fitted curve at half-maximal effect; % is scaled to controls: 0 for no effect and ±100 for the full control effect; the screen sought activators but most active calls are inhibition curves; nearly all actives have a fitted effect of over 45% in size
NTMT1 inh: blocks human N-terminal methyltransferase 1 activity; Q9BV86; AID 1645870; Potency, µM (titrated, usually from 114 µM), without a hit: at the highest dose activity change, negative = inhibition, hits mostly inhibitors; actives 2.5% (n = 59,000); NTMT1 MTase-Glo SAH luminescence, purified enzyme;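 also: potency is read from the fitted curve at half-maximal effect; plate controls were DMSO vehicle for no effect and no enzyme for full effect; nearly all actives have a fitted effect of over 65% in size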
p53null 32C tox: selectivity test: cytotoxicity in p53 null cells, permissive temperature; H1299-neo p53 null cells, ATP luminescence, 24 h, 32C; Potency, µM (doses to about 46.1 µM), for the others: top-dose activity change, negative = cytotoxicity, hits mostly cytotoxic; actives 0.62% (n = 55,000);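 also: potency is read from the fitted curve at half-maximal effect; 0% = DMSO only and -100% = full killing by 100 µM tamoxifen; nearly all actives have a fitted effect of over 55% in size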
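Cells lacking p53 (H1299-neo) are plated at 600 per well and allowed to settle overnight at 37C. Test compounds (up to 46 uM) are added and held 24 hours at 32C, then ATP is quantified by luminescence.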
* marks the source's active call; other numbers are inactive results; i = inactive; u = inconclusive; x = no result shown; ! = repeats disagree; [ ] = dose if it differs, or a comment. An excerpt weighted towards active compounds, which were near 3.9% of everything screened. Unless noted, calls follow the shape of the dose curve; as a rule, active = well fitted curve in the direction sought with a large enough effect; inconclusive = small, poorly fitted or top-dose-only effect, or another doubt; inactive = no such curve, though single readings can be large; an effect the other way counts as inactive or inconclusive.

SMILES | GALC G270D act | p53null 39C kill | GPR32 ag | FH mod | NTMT1 inh | p53null 32C tox
CC[n+]1c(-c2ccccc2)c2cc(N)ccc2c2ccc(N)cc21 | i | x | -44 | -24%[53.3 µM] | 28µM* | x
C[C@@H]1[C@H](O)[C@@H](C)/C=C/C=C/CC/C=C/C=C/C=C/C=C/[C@H](O[C@H]2O[C@@H](C)[C@H](O)[C@@H](N)[C@H]2O)C[C@@H]2O[C@](O)(C[C@@H](O)[C@H](O)CC[C@@H](O)C[C@@H](O)C[C@@H](O)CC(=O)O[C@H]1C)C[C@H](O)[C@H]2C(=O)O | x | x | x | 1%[53.3 µM] | -8%[29.8 µM] | x
C[N+](C)(C)CCOC(=O)C(O)(c1ccccc1)c1ccccc1 | i | x | 0 | 3%[53.3 µM] | 16µM* | x
C=C[C@H]1CN2CCC1C[C@H]2[C@H](O)c1ccnc2ccccc12 (some centres undefined) | x | x | x | 2% | -22%[57.5 µM] | x
CC12CCC3C(CC=C4CC(O)CCC43C)C1C/C(=C\c1ccccc1F)C2=O (centres undefined) | x | 15% | x | x | x | x
Cc1cc(C)cc(OCC(=O)Nc2ccc(Cl)cc2C(=O)c2ccccc2)c1 | i | -4% | -18 | -6% | -5% | -7%
CCC(COC(=O)c1cc(OC)c(OC)c(OC)c1)(c1ccccc1)N(C)C (centres undefined) | i | x | 97* | -2%[53.3 µM] | 19%[57.5 µM] | x
C[N+](C)(C)CCOC(=O)CBr | x | x | 7 | -22%[53.3 µM] | x | x
C=CCC1=C(C)C(OC(=O)C2C(C=C(C)C)C2(C)C)CC1=O (centres undefined) | i | x | 74* | -5% | u | x
Cc1c(Cl)c(OCC(=O)N2CCN(C)CC2)nc2sc(C(=O)NC3CC3)c(N)c12 | x | x | x | 2% | -2%[57.5 µM] | x
CCOc1ccc(CCNC(=O)c2cc3cccnc3n2Cc2cccc(C)n2)cc1OCC | x | x | x | x | 3% | x
COC(=O)CC1CC2(C(=O)c3c(O)cccc3C2(O)C(=O)OC)C(C)O1 (centres undefined) | x | x | x | 12%[53.3 µM] | 8%[29.8 µM] | x
CC1=C(O)C(=O)C=C2C1=CC=C1[C@@]2(C)CC[C@@]2(C)[C@@H]3C[C@](C)(C(=O)O)CC[C@]3(C)CC[C@]12C | x | x | x | u | 16µM*! | x
C[C@]12CC[C@H](O)CC1=CC[C@@H]1[C@@H]2CC[C@]2(C)C(=O)CC[C@@H]12 | i | x | 73* | -1% | 2%[57.5 µM] | x
CCN(CC)C(=O)[C@@H]1C=C2c3cccc4[nH]cc(c34)C[C@H]2N(C)C1 | i | x | -25 | -10%[162 µM] | 56µM* | x
Nc1cccc2c(N)cccc12 | i | x | -24 | -17% | 35µM* | x
Nc1c(C(=O)Nc2ccc(Cl)cc2)sc2nc3c(cc12)N1CCC3CC1 | 32µM* | -19% | 77* | -3% | u | -23%
Cc1ccc2oc(=O)c(-c3nc4ccc(C)cc4[nH]3)cc2c1 | i | 20µM* | -1 | -14% | -2% | -29%
CC(=O)OC[C@H]1O[C@@H]([S-])[C@H](OC(C)=O)[C@@H](OC(C)=O)[C@@H]1OC(C)=O.CC[PH+](CC)CC.[Au] | x | x | x | x | 10µM* | x
CC[C@H]1C2CC3[C@@H]4N(C)c5ccccc5[C@]45C[C@@H]([C@H]2[C@H]5O)N3[C@@H]1O | x | x | x | -4%[53.3 µM] | 14%[29.8 µM] | x
CN1C[C@@H]2CN(c3ccc(-c4ccccc4)nn3)C[C@@H]2C1 | x | x | x | -3% | 15%[57.5 µM] | x
CC1=C[C@H]2O[C@@H]3C[C@H]4OC(=O)/C=C/C=C/C(=O)OCC/C(C)=C/C(=O)OC[C@@]2(CC1)[C@]4(C)[C@]31CO1 | x | x | x | -12%[53.3 µM] | 4%[29.8 µM] | x
CN1C(=O)N(c2ccc(C#N)c(C(F)(F)F)c2)C(=O)[C@@]1(CO)c1ccccc1 | x | x | x | 3% | -2%[57.5 µM] | x
